The text below walks through data of ChEMBL document CHEMBL3988442, “University of Dundee, Small-Polar-MMV Screening Library” (2021).

Structures are written as SMILES. For some of these results: Entries with a potency or affinity are not part of this list.

Holding throughout (parameters): scale not given: direction of the effect not stated beside the values
Assay [1] has as its target Protein translocase subunit SecA (Escherichia coli (strain K12)) (UniProt P10408). Briefly: Assay to Identify E. coli SecA ATPase Inhibitors. Format: functional. As to conditions: 30 µM.
Assay [2] deals with T1, Ubiquitin-activating enzyme e1, putative (Leishmania donovani (strain BPK282A1)) (UniProt E9BSI1).
T1 sequence (whole entry): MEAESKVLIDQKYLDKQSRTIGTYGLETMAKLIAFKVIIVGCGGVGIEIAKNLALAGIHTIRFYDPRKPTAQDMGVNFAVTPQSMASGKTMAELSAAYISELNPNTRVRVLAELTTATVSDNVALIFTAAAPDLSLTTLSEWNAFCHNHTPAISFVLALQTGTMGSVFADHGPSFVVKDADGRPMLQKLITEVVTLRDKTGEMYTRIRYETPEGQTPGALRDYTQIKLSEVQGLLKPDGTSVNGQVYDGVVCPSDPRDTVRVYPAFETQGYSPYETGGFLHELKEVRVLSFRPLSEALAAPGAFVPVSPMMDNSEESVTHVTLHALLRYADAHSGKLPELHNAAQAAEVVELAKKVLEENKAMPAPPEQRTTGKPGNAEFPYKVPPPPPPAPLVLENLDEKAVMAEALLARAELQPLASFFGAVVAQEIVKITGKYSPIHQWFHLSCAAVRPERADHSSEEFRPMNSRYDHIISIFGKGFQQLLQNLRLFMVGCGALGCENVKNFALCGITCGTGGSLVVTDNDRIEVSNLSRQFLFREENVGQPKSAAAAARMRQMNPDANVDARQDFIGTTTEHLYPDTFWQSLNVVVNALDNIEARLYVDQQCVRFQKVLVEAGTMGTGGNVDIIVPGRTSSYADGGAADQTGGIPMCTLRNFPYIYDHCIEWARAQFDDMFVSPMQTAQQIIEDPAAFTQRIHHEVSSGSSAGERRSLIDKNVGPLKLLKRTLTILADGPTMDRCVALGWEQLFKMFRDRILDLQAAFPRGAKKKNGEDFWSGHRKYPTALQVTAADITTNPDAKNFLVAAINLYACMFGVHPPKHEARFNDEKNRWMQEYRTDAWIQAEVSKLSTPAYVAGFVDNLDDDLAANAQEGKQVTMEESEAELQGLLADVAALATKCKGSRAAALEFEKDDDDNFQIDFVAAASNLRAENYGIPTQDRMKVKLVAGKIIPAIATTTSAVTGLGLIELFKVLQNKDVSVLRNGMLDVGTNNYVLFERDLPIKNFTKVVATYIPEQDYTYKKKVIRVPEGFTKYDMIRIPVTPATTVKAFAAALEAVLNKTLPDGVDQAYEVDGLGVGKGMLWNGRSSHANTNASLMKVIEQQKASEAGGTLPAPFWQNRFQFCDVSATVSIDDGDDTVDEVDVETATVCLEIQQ
Description: Leishmania donovani Ubiquitin Activating Enzyme (LdE1). Format: functional. Particulars: 30 µM.

For assay [3], the target named is AMP-activated protein kinase, AMPK (Homo sapiens) (UniProt P54646+O43741+P54619+Q9UGJ0+Q9Y478+Q13131+Q9UGI9). Briefly: AMP-dependent Kinase enzyme assay. An in vitro enzyme assay that detects ADP turnover that is directly proportional to AMPK activity. This uses naive AMPK that is activated during the assay with MK-8722. Format: functional. Particulars: 30 µM.
Assay [4] concerns the target Sialic acid-binding Ig-like lectin 9 (Homo sapiens) (UniProt Q9Y336). Description: Hs-Siglec9 ALPHAscreen SOP 20170721. As to conditions: 10 µM. On the technique in general: Bead proximity is the source of the signal in Alpha formats.
In the next assay the test system is Trypanosoma cruzi. Briefly: Trypanosoma cruzi phosphomannomutase and mannose-1-phosphate guanylyltransferase assay. As to conditions: 10 µM. Format: functional.
The target in assay [5] is T2, Arginase-2, mitochondrial (Homo sapiens) (UniProt P78540).
T2 sequence (whole entry): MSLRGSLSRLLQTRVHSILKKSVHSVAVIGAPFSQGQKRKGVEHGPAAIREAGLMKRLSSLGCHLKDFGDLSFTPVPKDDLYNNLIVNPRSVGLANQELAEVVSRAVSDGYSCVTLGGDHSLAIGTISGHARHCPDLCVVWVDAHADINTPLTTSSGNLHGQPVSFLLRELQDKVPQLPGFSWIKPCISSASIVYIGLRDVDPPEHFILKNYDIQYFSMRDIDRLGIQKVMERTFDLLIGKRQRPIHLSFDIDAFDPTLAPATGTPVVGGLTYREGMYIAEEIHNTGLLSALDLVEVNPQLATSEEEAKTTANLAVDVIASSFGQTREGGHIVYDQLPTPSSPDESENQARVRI
Briefly: in vitro enzyme assay to detect the production of urea directly proportional to the activity of Arginase II. Note: in the data most compounds retested in dose-response had high values. The class given is functional. Particulars: 33.3 µM.

In assay [6] the target is T3, Proteasome subunit beta (Trypanosoma cruzi) (UniProt O96673).
T3 sequence (whole entry): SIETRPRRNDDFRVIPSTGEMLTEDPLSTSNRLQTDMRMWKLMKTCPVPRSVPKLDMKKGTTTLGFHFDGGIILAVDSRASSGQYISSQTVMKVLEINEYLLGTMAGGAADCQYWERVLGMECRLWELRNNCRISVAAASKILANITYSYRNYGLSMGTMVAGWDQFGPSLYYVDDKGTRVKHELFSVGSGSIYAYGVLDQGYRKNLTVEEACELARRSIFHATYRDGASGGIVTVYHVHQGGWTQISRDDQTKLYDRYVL
Description: Trypanosoma cruzi proteasome chymotrypsin-like activity (TcProtChymo) assay. Note: in the data most compounds retested in dose-response had high values. Format: functional. As to conditions: 9.37 µM.

The species entered for another assay is Homo sapiens. Description: To identify inhibition of the IFN signalling (Jak-Stat) pathway via expression of an eGFP reporter gene under the control of an IFN-stimulated response element (ISRE) containing MxA promoter. The class given is functional. As to conditions: 30 µM. For orientation: In a reporter assay the amount or activity of a reporter protein is the signal.

The target in assay [7] is T4, Tyrosyl-tRNA synthetase, putative (Trypanosoma cruzi (strain CL Brener)) (UniProt Q4DSP6).
T4 sequence (whole entry): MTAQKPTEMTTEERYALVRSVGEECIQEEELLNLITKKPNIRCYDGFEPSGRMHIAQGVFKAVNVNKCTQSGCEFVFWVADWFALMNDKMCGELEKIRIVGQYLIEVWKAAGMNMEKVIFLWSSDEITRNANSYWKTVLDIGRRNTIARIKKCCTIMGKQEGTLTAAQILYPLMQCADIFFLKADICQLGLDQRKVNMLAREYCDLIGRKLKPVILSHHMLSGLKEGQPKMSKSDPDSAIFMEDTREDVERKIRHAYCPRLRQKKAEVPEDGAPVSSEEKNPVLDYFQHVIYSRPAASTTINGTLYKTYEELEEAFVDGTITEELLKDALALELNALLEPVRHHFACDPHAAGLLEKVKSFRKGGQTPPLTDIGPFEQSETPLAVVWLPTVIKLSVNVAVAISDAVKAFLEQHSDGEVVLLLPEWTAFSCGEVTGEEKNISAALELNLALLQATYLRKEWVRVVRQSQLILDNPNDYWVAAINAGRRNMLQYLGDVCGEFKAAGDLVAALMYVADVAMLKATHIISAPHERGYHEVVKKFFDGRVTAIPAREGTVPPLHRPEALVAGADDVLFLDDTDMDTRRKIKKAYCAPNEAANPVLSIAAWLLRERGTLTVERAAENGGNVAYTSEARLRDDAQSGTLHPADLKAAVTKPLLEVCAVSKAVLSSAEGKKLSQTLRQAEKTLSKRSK
Briefly: Trypanosoma cruzi tyrosyl tRNA synthetase (TcYRS) _High Tyrosine SOP. Note: in the data most compounds retested in dose-response had high values. Format: functional. As to conditions: 30 µM.

Assay [8] concerns the target T4, Tyrosyl-tRNA synthetase, putative (Trypanosoma cruzi (strain CL Brener)). Description: Trypanosoma cruzi tyrosyl tRNA synthetase (TcYRS) SOP. The class given is functional. As to conditions: 30 µM.
The target of assay [9] is Chromo domain-containing protein 1 (Saccharomyces cerevisiae (strain ATCC 204508 / S288c) (Baker's yeast)) (UniProt P32657). Briefly: ScCHD-1 Enzyme Inhibition Assay. Note: in the data most compounds retested in dose-response had high values. The class given is functional. Particulars: 30 µM.
Chain of Chromo domain-containing protein 1 (Saccharomyces cerevisiae (strain ATCC 204508 / S288c) (Baker's yeast)) (P32657 whole entry, the tested form may be a part): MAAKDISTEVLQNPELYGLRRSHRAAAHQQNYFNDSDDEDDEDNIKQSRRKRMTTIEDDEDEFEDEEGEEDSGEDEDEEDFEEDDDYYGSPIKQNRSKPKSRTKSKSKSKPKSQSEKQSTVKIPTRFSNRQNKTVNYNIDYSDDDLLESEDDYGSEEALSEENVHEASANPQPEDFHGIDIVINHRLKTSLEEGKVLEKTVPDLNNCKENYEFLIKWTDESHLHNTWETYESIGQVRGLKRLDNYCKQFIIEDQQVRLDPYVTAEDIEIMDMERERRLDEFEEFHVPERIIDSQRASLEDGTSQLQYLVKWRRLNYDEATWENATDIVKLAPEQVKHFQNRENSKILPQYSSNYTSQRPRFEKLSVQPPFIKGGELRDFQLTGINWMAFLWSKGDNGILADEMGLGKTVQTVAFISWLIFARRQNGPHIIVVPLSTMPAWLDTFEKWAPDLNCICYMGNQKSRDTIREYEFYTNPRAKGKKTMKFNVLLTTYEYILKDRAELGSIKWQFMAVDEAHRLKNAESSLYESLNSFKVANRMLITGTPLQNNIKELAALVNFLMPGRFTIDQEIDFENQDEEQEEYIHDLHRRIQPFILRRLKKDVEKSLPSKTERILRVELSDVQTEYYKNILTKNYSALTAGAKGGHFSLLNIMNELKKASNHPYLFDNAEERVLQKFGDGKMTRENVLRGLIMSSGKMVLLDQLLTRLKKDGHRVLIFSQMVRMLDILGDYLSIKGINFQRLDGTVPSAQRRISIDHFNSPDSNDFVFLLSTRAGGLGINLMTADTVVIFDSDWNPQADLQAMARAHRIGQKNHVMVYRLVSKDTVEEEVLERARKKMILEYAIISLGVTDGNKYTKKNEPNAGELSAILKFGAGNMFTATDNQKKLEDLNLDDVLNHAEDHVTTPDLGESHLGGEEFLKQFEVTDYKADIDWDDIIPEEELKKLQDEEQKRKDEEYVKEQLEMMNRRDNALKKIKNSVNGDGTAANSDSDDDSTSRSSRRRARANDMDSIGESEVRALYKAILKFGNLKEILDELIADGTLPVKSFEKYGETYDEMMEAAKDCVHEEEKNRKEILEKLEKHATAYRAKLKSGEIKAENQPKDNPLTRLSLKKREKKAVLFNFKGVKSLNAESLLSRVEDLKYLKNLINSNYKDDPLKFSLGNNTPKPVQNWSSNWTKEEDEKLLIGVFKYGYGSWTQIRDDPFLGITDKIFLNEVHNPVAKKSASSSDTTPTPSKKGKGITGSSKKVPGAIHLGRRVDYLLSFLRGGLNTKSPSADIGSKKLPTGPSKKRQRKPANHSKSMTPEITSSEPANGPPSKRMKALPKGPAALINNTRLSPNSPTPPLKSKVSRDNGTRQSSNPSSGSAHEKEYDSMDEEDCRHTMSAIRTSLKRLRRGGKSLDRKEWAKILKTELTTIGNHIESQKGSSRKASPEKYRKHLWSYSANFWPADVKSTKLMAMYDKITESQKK

Chain of Sialic acid-binding Ig-like lectin 9 (Homo sapiens) (Q9Y336 whole entry): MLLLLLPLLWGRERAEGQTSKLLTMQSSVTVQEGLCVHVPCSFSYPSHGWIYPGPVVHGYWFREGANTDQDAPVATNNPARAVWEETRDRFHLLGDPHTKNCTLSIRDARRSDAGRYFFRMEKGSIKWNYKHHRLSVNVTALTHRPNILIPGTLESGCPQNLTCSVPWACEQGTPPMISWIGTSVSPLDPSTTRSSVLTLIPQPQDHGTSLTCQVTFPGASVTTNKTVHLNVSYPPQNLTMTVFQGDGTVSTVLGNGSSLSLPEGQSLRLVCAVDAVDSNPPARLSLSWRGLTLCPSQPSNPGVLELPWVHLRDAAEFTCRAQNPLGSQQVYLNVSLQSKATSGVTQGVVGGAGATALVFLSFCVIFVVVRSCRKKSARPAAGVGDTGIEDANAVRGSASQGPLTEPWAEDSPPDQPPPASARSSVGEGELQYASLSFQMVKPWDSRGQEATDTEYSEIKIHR
Chain of Protein translocase subunit SecA (Escherichia coli (strain K12)) (P10408 whole entry): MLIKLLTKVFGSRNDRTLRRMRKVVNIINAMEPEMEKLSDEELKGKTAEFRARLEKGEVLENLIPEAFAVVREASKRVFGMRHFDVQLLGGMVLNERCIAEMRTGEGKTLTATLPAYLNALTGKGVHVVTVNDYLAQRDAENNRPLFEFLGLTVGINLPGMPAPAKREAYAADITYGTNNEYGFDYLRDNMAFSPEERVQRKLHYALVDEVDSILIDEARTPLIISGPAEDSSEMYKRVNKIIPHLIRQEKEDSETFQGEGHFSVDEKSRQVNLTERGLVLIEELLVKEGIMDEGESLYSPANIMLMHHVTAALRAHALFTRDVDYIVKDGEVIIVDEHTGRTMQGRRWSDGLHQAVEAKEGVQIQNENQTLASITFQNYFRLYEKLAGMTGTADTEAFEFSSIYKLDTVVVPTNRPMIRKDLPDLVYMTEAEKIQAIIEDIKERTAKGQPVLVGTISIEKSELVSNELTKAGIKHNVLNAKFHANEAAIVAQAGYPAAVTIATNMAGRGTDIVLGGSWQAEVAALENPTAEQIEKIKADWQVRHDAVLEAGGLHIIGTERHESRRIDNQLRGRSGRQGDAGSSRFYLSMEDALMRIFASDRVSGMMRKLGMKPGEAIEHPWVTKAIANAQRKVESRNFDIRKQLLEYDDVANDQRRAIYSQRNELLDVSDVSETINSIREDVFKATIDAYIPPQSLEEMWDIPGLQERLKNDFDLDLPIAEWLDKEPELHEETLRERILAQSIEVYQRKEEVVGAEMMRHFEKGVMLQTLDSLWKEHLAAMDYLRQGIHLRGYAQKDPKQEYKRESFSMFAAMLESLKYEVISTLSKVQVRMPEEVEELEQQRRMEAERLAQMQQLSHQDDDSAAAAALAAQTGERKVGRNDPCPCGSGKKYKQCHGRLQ

For the molecule `Cc1cc(C[C@@H]2COC[C@H]2NCc2ccccc2C(F)(F)F)on1`, the Percent Effect in [1] is -5.6%; in [2], 4.05%; in [3], -0.353%; in assay [4], 6.23%; in the assay with Trypanosoma cruzi, 1.58%; in assay [5], 0.232%. Also, the Percent Effect in assay [6] was 14%; in the assay filed under Homo sapiens it was 5.54%; in [7], 3.23%; in assay [8], 11.7%; in assay [9], -18.2%.

Consider `CCOCc1ncn2c1CN(C(=O)Nc1cccc(C)c1)CC2`, for which the Percent Effect in [1] is -0.857%; in assay [2], -173%; in assay [3], 3.58%; in assay [4] it was 1.03%; in the assay with Trypanosoma cruzi, -2.54%; in assay [5], 0.417%. The Percent Effect was found to be 9.21% in [6]; 2.31% in the assay filed under Homo sapiens; 12.9% in [7]; 13.4% in assay [8]; 1.64% in [9].

`O=C(CCc1nccs1)N1CCN(c2ncccn2)CC1`: the Percent Effect was -10.4% in assay [1]; -7.79% in assay [2]; -1.74% in [3]; -4.24% in assay [4]; 7.93% with Trypanosoma cruzi; -0.632% in [5]. In addition, the Percent Effect was 9.3% in [6]; 1.03% in the assay filed under Homo sapiens; 5.71% in assay [7]; 18.8% in [8]; -11% in [9].

`CN1CC(C(=O)NC(C)(C)C)CC1=O` (stereo unspecified): the Percent Effect in [1] is -3.04%; in assay [2] it was -5.48%; in assay [3] it was -0.441%; in [4], -0.584%; in the assay on Trypanosoma cruzi it was -0.595%; in assay [5], -3.59%. Further, the Percent Effect is 3% in [6]; -7.57% in the assay listed under Homo sapiens; 2.08% in assay [7]; 8.64% in [8]; 6.01% in assay [9].

With `O=C(c1cccc(F)c1)N1CCN2C[C@H](OCc3cccnc3)C[C@H]2C1`, the Percent Effect in [1] was -4.82%; in [2], 10.7%; in [3] it was 5.61%; in assay [4] it was 1.34%; in the assay on Trypanosoma cruzi it was -3.15%; in [5] it was 6.29%. For the same molecule, the Percent Effect in assay [6] was 10.7%; in the assay listed under Homo sapiens it was 8.83%; in assay [7], 3.19%; in assay [8], 14.1%; in assay [9], -3.02%.

Regarding `O=C(Nc1cccnc1)[C@H]1C[C@@H]2CCN(c3nncs3)C[C@H]2O1`, the Percent Effect in assay [1] is -0.711%; in [2], 5.41%; in assay [3] it was -5.74%; in [4] it was -1.47%; in the assay with Trypanosoma cruzi, 2.54%; in assay [5] it was -2.08%. For the same molecule, the Percent Effect in assay [6] was 10.4%; in the assay filed under Homo sapiens, 4.24%; in assay [7], 10.9%; in assay [8], 13.4%; in [9] it was -4.77%.

Consider `CCN(CCn1cccn1)Cc1nc(-c2cccs2)oc1C`, for which the Percent Effect in assay [1] was -3.57%; in assay [2], -1.39%; in assay [3] it was 40.3%; in [4], -4.42%; in the assay on Trypanosoma cruzi it was 0.486%; in assay [5], 0.442%. The Percent Effect came to 2.63% in assay [6]; 0.654% in the assay filed under Homo sapiens; 4.21% in assay [7]; 2.56% in assay [8]; 0.676% in assay [9].

For `Cc1nonc1CN(C)CC1(O)CCCN(CCC2CCCCC2)C1=O` (stereo unspecified), the Percent Effect in [1] is 2.32%; in [2] it was 8%; in assay [3] it was -14.2%; in assay [4] it was -0.787%; with Trypanosoma cruzi it was 1.66%; in assay [5] it was 12.5%. Moreover, the Percent Effect is 16.4% in assay [6]; 35.9% in the assay filed under Homo sapiens; 10.4% in assay [7]; 18.5% in [8]; -1.61% in assay [9].

Consider `O=C(Cc1ccc2c(c1)OCCO2)NC1CCCC1`, for which the Percent Effect was -5.5% in [1]; 18.2% in [2]; 2.67% in assay [3]; -8.79% in [4]; -11.2% with Trypanosoma cruzi; -2.85% in assay [5]. Further, the Percent Effect in assay [6] is 5.74%; in the assay listed under Homo sapiens, 32.2%; in [7], 1.94%; in assay [8], 7.32%; in assay [9], -5.69%.

In the case of `CCOc1ccc(-n2nnc(C(=O)O)c2-c2ccccn2)cc1`, the Percent Effect in assay [1] is -1.24%; in assay [2] it was 7.89%; in assay [3], 4.82%; in assay [4], -2.3%; in the assay on Trypanosoma cruzi it was 0.487%; in [5], 0%. In addition, the Percent Effect in assay [6] is 29.2%; in the assay filed under Homo sapiens it was 5.63%; in [7], 3.19%; in [8], 13%; in assay [9] it was -4.17%.

Regarding `CCc1noc(C)c1C(=O)N1CCCC1Cn1nc(C)cc1C` (stereo unspecified), the Percent Effect was -3.14% in [1]; 5.26% in assay [2]; -1.52% in assay [3]; -4.06% in [4]; 2.71% in the assay on Trypanosoma cruzi; 1.8% in assay [5]. For the same molecule, the Percent Effect in assay [6] is -3.47%; in the assay filed under Homo sapiens it was -20.2%; in assay [7] it was 4.43%; in assay [8] it was 13.6%; in assay [9] it was -6.42%.
